About 83,000 compounds went through this panel and 20% of them were active in at least one assay; those are over-represented in the sample as a whole.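 Growth was measured after 48 h exposure to one concentration of compound in 96-well plates. Values under 10 count as active.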 A number with no mark means an inactive call. Active and inactive are the calls of the source.

Holding throughout (test): NCI-60 one-dose screen, 48 h (100 = growth as untreated, 0 = no growth, -100 = all killed)
One test concerns EKVX NSCLC. Conditions: 10 µM unless noted.
The subject of a further test is SN12C renal. Conditions: 10 µM unless noted.
For another test, the system named is UO-31 renal. The note with it: 10 µM unless noted.
The next test deals with ACHN renal. The note with it: 10 µM unless noted.
The test system of the next test is CAKI-1 renal. Conditions: 10 µM.
The next test relates to A498 renal. The note with it: 10 µM unless noted.
The test system of the next test is CCRF-CEM leukemia. The note with it: 10 µM unless noted.
In the next test the test system is MOLT-4 leukemia. The note with it: 10 µM unless noted.
The subject of another test is SR leukemia. The note with it: 10 µM unless noted.
For the next test, the system named is RPMI-8226 leukemia. The note with it: 10 µM unless noted.
Another test concerns OVCAR-8 ovarian. The note with it: 10 µM unless noted.
In a further test the test system is OVCAR-5 ovarian. Conditions: 10 µM unless noted.
Another test has as its system OVCAR-4 ovarian. The note with it: 10 µM unless noted.
In a further test the test system is SK-OV-3 ovarian. Conditions: 10 µM unless noted.
The next test has as its system IGROV1 ovarian. The note with it: 10 µM unless noted.
The subject of a further test is HS 578T breast. The note with it: 10 µM unless noted.
In a further test the test system is NCI/ADR-RES ovarian. The note with it: 10 µM unless noted.
The test system of a further test is TK-10 renal. The note with it: 10 µM unless noted.

As for `CN1CCN(c2ccc(C(=O)/C=C/c3ccc(Cl)c(C(F)(F)F)c3)cc2)CC1`, the growth is 70.2% in the test on EKVX NSCLC; 49.1% in the test on SN12C renal; 50.5% with UO-31 renal; 65.7% in the test on ACHN renal; 64.1% in the test on CAKI-1 renal; 81.6% in the test with A498 renal. Further, the growth in the test on CCRF-CEM leukemia is 11%; in the test with MOLT-4 leukemia it was 41.6%; in the test on SR leukemia, 2.99% (active); with RPMI-8226 leukemia, 3.06% (active); in the test with OVCAR-8 ovarian, 55%; with OVCAR-5 ovarian, 79.7%. The growth was 66% with OVCAR-4 ovarian; 105% with SK-OV-3 ovarian; 78.1% with IGROV1 ovarian; 87.3% in the test on HS 578T breast; 64.4% in the test on NCI/ADR-RES ovarian.
In the case of `COCCOc1ccc(-c2csc(NC(C)=O)n2)cc1NS(=O)(=O)c1cccc2c(N(C)C)cccc12`, the growth is 85.2% with EKVX NSCLC; 79.8% with SN12C renal; 64.2% in the test on UO-31 renal; 72% in the test on ACHN renal; 71.3% with CAKI-1 renal; 74.8% in the test on A498 renal. Further, the growth was 105% in the test with CCRF-CEM leukemia; 69.6% with RPMI-8226 leukemia; 97.6% in the test on OVCAR-8 ovarian; 105% in the test on OVCAR-5 ovarian; 86.8% in the test with OVCAR-4 ovarian; 119% with SK-OV-3 ovarian. The growth in the test on IGROV1 ovarian was 77.1%; in the test on HS 578T breast it was 88%; in the test with NCI/ADR-RES ovarian, 84.4%.
In the case of `Cc1cccc(NC(c2cc3cccc4ccc5cccc2c5c43)c2nnnn2C(C)(C)C)c1C` (stereo unspecified), the growth is 75.2% in the test on EKVX NSCLC; 93% in the test with SN12C renal; 66.9% in the test with UO-31 renal; 138% in the test on TK-10 renal; 90.4% in the test with ACHN renal; 66.3% with CAKI-1 renal. Besides, the growth with CCRF-CEM leukemia is 95%; in the test with MOLT-4 leukemia, 76%; in the test on SR leukemia, 86.3%; with RPMI-8226 leukemia, 86.9%; in the test on OVCAR-8 ovarian, 92.8%; in the test with OVCAR-5 ovarian it was 87%. Also, the growth was 85.2% in the test on OVCAR-4 ovarian, 77.4% in the test with SK-OV-3 ovarian, 88% in the test on HS 578T breast and 89.4% in the test on NCI/ADR-RES ovarian.
`COc1ccc(C2C(C#N)=C(N)Oc3c2sc2ccc(C)cc32)cc1` (stereo unspecified): the growth with EKVX NSCLC is 53.4%; in the test on SN12C renal, 34.9%; in the test on UO-31 renal, 41.7%; with TK-10 renal, 81.4%; with ACHN renal, 44.9%; in the test on CAKI-1 renal, 32.1%. For the same compound, the growth in the test with CCRF-CEM leukemia was 26.4%; with MOLT-4 leukemia, 45%; in the test with SR leukemia, 25.7%; in the test on RPMI-8226 leukemia, 36.5%; in the test with OVCAR-8 ovarian it was 56%; in the test on OVCAR-5 ovarian, 51.4%. Also, the growth was 63% in the test with OVCAR-4 ovarian; 41.2% in the test on SK-OV-3 ovarian; 39.8% with IGROV1 ovarian; 3.28% (active) in the test with HS 578T breast; 23.6% in the test on NCI/ADR-RES ovarian.
For `O=C1Nc2ccc(Cl)cc2/C1=C/c1ccc(OCc2ccc(F)cc2)cc1`, the growth is 90.9% in the test with EKVX NSCLC; 93.9% in the test on SN12C renal; 86.4% with UO-31 renal; 99% with TK-10 renal; 103% in the test with ACHN renal; 74.6% with CAKI-1 renal. The growth is -53.8% (active) in the test with CCRF-CEM leukemia; 93.4% with MOLT-4 leukemia; 101% in the test with SR leukemia; 69.8% with RPMI-8226 leukemia; 98.5% in the test on OVCAR-8 ovarian; 94% in the test on OVCAR-5 ovarian. In addition, the growth is 97.5% with OVCAR-4 ovarian; 101% in the test on SK-OV-3 ovarian; 100% in the test with IGROV1 ovarian; 101% in the test with HS 578T breast; 80.5% in the test on NCI/ADR-RES ovarian.
Take `Fc1ccccc1/C=C(/C1=NCCN1)n1cnc2ccccc21`: the growth in the test with EKVX NSCLC was 95%; in the test on SN12C renal, 97.4%; with UO-31 renal, 85.3%; in the test with TK-10 renal, 99.4%; in the test on ACHN renal it was 97%; in the test with CAKI-1 renal, 84.1%. Moreover, the growth in the test on CCRF-CEM leukemia was 108%; in the test on MOLT-4 leukemia, 106%; in the test with SR leukemia it was 91.7%; in the test with RPMI-8226 leukemia, 96.9%; in the test on OVCAR-8 ovarian it was 99.6%; in the test on OVCAR-5 ovarian it was 94.8%. The growth with OVCAR-4 ovarian is 90.9%; in the test on SK-OV-3 ovarian, 93.1%; in the test on IGROV1 ovarian it was 95.6%; in the test on HS 578T breast, 93.3%; with NCI/ADR-RES ovarian it was 104%.
On to `CN1CCN(Cc2ccc(NC(=O)c3cncc(C#Cc4[nH]nc5ncncc45)c3)cc2C(F)(F)F)CC1`, for which the growth in the test with EKVX NSCLC was 108%; with SN12C renal it was 48.1%; in the test on UO-31 renal, 82.8%; in the test on TK-10 renal it was 94.7%; with ACHN renal, 59.1%; with CAKI-1 renal, 59.4%. The growth with CCRF-CEM leukemia is 51%; in the test on MOLT-4 leukemia, 47.2%; in the test with SR leukemia, 48%; in the test with RPMI-8226 leukemia, 45.2%; in the test on OVCAR-8 ovarian, 88.7%; with OVCAR-5 ovarian, 77.7%. For the same compound, the growth in the test on OVCAR-4 ovarian is 88.5%; in the test with SK-OV-3 ovarian, 60.8%; in the test on HS 578T breast, 45.9%; in the test on NCI/ADR-RES ovarian, 105%.
Take `Cc1cc(=O)n2nc(-c3cn(C)c4ccc(Cl)cc34)sc2n1`: the growth in the test on EKVX NSCLC was 89.5%; in the test on SN12C renal it was 91.6%; in the test with UO-31 renal, 87.1%; in the test with TK-10 renal, 138%; in the test on ACHN renal, 89.8%; in the test with CAKI-1 renal, 79%. Moreover, the growth was 88.3% in the test with CCRF-CEM leukemia; 86.6% with MOLT-4 leukemia; 93% in the test on SR leukemia; 96.8% with OVCAR-8 ovarian; 93.8% in the test with OVCAR-5 ovarian; 93.7% in the test on OVCAR-4 ovarian. The growth with SK-OV-3 ovarian was 84.3%; in the test on IGROV1 ovarian it was 83.7%; with HS 578T breast it was 83.9%; with NCI/ADR-RES ovarian it was 93.2%.
